In PubChem BioAssay AID618 (Sanford-Burnham Center for Chemical Genomics, 2007):
About 540 (0.62%) of roughly 87,000 compounds were called active. Entries that show only a call come without a potency. No rule for the calls is given here. This excerpt belongs to a sample that is enriched for actives. Potency and affinity values are given separately.

Test: MT1-MMP gene expression reporter suppression – cell-based, luciferase reporter, luminescence (AID 618);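 also: actives suppress MT1-MMP promoter-driven transcription so potencies describe inhibitors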
Conditions: MT1-MMP promoter luciferase reporter cells
In the case of `CCOc1ccccc1NC(=O)CN(c1ccc(C)cc1)S(=O)(=O)c1c(C)noc1C`, the outcome is reported as “inactive”.
With `COCCCNC(=O)CCc1nc2cccnc2n1Cc1ccccc1` the outcome was “inactive”.
With `Cc1nc2sc(C(c3cccs3)N3CCN(c4ccccc4)CC3)c(O)n2n1` (configuration not stated) the outcome was “inactive”.
For `Cc1ccc(C(=O)c2c(C)oc3c2C(=O)C(=O)c2ccccc2-3)cc1`, the outcome was “inactive”.
For `O=C(N1CCOCC1)n1nnc2ccccc21`, the outcome was “inactive”.
In the case of `COc1ccccc1C(=O)Nc1nnc(-c2ccco2)s1`, the outcome is reported as “inactive”.
For `Cc1ccc(C)c(CN2C(=O)C3(OCCCO3)c3ccccc32)c1`, the outcome was “inactive”.
With `CCCCOc1ccccc1C1NC(=O)NC(C)=C1C(=O)OCCOCC` (configuration not stated) the outcome was “inactive”.
For `CCOc1ccccc1C1CC(=O)Nc2cc3c(cc21)OCO3` (configuration not stated), the outcome was “active”.
With `CC1=[N+]([O-])C(N2CCOCC2)C(O)(c2ccccc2)C1` (configuration not stated) the outcome was “inactive”.
With `Cc1c(C(=O)OC2CCCCC2)[nH]c2c1C(=O)CC(C)(C)C2` the outcome was “inactive”.
For `Cc1nc2nc(-c3cccs3)cn2nc1C`, the outcome was “inactive”.
For `Cc1c(NC(=O)c2cc(C(C)C)on2)c(=O)n(-c2ccccc2)n1C`, the outcome was “inactive”.
For `Cc1nnc(NC(=O)c2sc3ccccc3c2Cl)s1`, the outcome was “active”.
For `O=C(Nc1cnccn1)c1ccncc1`, the outcome was “inactive”.
For `CCC(CC)C(=O)NCCc1cc2c(C)ccc(C)c2[nH]c1=O`, the outcome was “inactive”.
For `COc1ccccc1C(=O)Nc1ccc2c(c1)nc1n2CCSC1`, the outcome was “inactive”.
For `O=C(c1cccnc1)N1CCCc2ccccc21`, the outcome was “inactive”.
In the case of `O=C(CC1CCS(=O)(=O)C1)NC1CCCCC1` (configuration not stated), the outcome is reported as “inactive”.
In the case of `COc1cccc(C=Nc2cc(C)on2)c1O`, the outcome is reported as “inactive”.
In the case of `CC(=O)Nc1ccc(S(=O)(=O)N2CCC(c3nc4ccc(C)cc4[nH]3)CC2)cc1`, the outcome is reported as “inactive”.
With `c1ccc(Nc2ccccn2)cc1` the outcome was “inactive”.
For `O=C(/C=C/Nc1cccc([N+](=O)[O-])c1)c1cccs1`, the outcome was “inactive”.
For `COc1cccc(-c2nc(-c3ccccc3)no2)c1`, the outcome was “inactive”.
With `Cn1cc(C(=O)c2ccccc2)cc1-c1nc2ccccc2n1C` the outcome was “inactive”.
With `COC(=O)c1[nH]c2cc(C)ccc2c1NC(=O)CN1CCCc2ccccc21` the outcome was “inactive”.
In the case of `Cc1cc(N)n(-c2nc(-c3cccnc3)nc3ccccc23)n1`, the outcome is reported as “inactive”.
With `Cc1c(C(=O)Nc2ccccn2)oc2ccccc12` the outcome was “inactive”.
In the case of `COc1cccc(NS(=O)(=O)c2ccc3[nH]cc(C(=O)NC4CC4)c(=O)c3c2)c1`, the outcome is reported as “inactive”.
With `Cc1ccc(C)c(OCCCC(=O)O)c1` the outcome was “inactive”.
For `COc1ccc(C(=O)Nc2nc3ccccc3[nH]2)cc1OC`, the outcome was “inactive”.
With `CCOC(=O)COc1nc(Nc2ccccc2C)nc(N(C)C)n1` the outcome was “inactive”.
With `CCCCCn1c(=O)[nH]c2cc(C(=O)N3CCN(CC)CC3)ccc2c1=O` the outcome was “inactive”.
For `COc1cc(C(=O)NCCC2=CCCCC2)cc(OC)c1OC`, the outcome was “inactive”.
With `CCOC(=O)c1ccc2nc(NC(=O)c3cccs3)sc2c1` the outcome was “inactive”.
In the case of `CO/N=C/C(=N\Nc1ccc(C)cc1)C(=O)c1ccc(OC)cc1`, the outcome is reported as “inactive”.
In the case of `COc1ccc(S(=O)(=O)Cc2ccc(C(=O)N3CCN(c4ncccn4)CC3)o2)cc1`, the outcome is reported as “inactive”.
For `Cc1ccc(-c2nnn(CCC(=O)NC(C)(C)C)n2)cc1`, the outcome was “inactive”.
For `Cc1cnc(NC(=O)COc2cccc3c2OC(C)(C)C3)s1`, the outcome was “inactive”.
With `Cc1ccc(NC(=O)CC(O)(C(F)(F)F)C(F)(F)F)cc1` the outcome was “inactive”.
With `CCn1c(=O)c2c(nc3n2CC(C)CN3CCc2ccccc2)n(C)c1=O` (configuration not stated) the outcome was “inactive”.
For `Cc1nc(CSc2nc3[nH]ncc3c(=O)n2-c2ccccc2)cs1`, the outcome was “inactive”.
In the case of `CC(C)N(Cc1nc(-c2ccc(Cl)cc2)no1)C(=O)CN(C)S(=O)(=O)c1ccc(Cl)cc1`, the outcome is reported as “inactive”.
With `Cc1nc(Cl)sc1C(=O)O` the outcome was “inactive”.
For `CCOc1ccc(OCc2ccc(C(=O)NCc3cccnc3)o2)cc1`, the outcome was “inactive”.
In the case of `O=C(Nc1cc(C(F)(F)F)ccc1N1CCCCC1)c1ccco1`, the outcome is reported as “inactive”.
With `CCOC(=O)c1ccc(NC(=O)CN2CCN(CCN=CC3=C(O)CC(C)(C)CC3=O)CC2)cc1` the outcome was “inactive”.
In the case of `CCOC(=O)CSc1nc(-c2ccccc2)cc(C(F)(F)F)n1`, the outcome is reported as “inactive”.
For `O=C(/C=N/O)Nc1ccccc1C(=O)O`, the outcome was “inactive”.
In the case of `Cc1ccc(Cn2c(-n3nc(C)cc3C)nc3c2c(=O)[nH]c(=O)n3C)cc1`, the outcome is reported as “inactive”.
For `CCn1c(C(=O)Nc2ccsc2C(=O)OC)cc2sc(Cl)cc21`, the outcome was “inactive”.
For `CCn1c(=O)c(=O)n(CC)c2cc(S(=O)(=O)Nc3cccc(OC)c3)ccc21`, the outcome was “inactive”.
For `COc1ccc(C2=NN(CN3C(=O)C(=O)c4ccccc43)C(c3ccc(C)cc3)C2)cc1` (configuration not stated), the outcome was “inactive”.
In the case of `COc1cc(C(=O)N2CCN(C(=O)c3ccccc3)CC2)cc(OC)c1OC`, the outcome is reported as “inactive”.
In the case of `COc1ccc2c(c1OC)C(=O)N(c1ccc3c(c1)CCC3)C2=O`, the outcome is reported as “inactive”.
With `O=S(=O)(NCCOCC(F)(F)C(F)F)c1ccc2oc3ccccc3c2c1` the outcome was “inactive”.
For `CC(Oc1ccc(Cl)cc1Cl)C(=O)NCc1ccncc1` (configuration not stated), the outcome was “inactive”.
With `Cc1cc(C)n(-c2ccc(C(=O)OCc3nnc(-c4ccccc4)o3)cc2)n1` the outcome was “inactive”.
For `COc1ccc(CCNC(=O)Cn2cnc3c(nnn3Cc3ccccc3F)c2=O)cc1OC`, the outcome was “inactive”.
In the case of `OC(CN1C2=NCCN2c2ccccc21)c1ccc(Br)cc1` (configuration not stated), the outcome is reported as “inactive”.
For `O=C(CNS(=O)(=O)c1ccccc1)NCc1ccccn1`, the outcome was “inactive”.
With `COc1cc(C(=O)N2CCN(c3cccc(C)c3C)CC2)cc(OC)c1OC` the outcome was “active”.
With `CCOC(=O)CSc1nnc(N)s1` the outcome was “inactive”.
With `Cc1cccc(CS(=O)(=O)Cc2ccc(C(=O)O)o2)c1` the outcome was “inactive”.
In the case of `O=C(Cc1ccc(Br)cc1)OCC(=O)c1ccc2c(c1)OCCO2`, the outcome is reported as “inactive”.
With `CC(C)Cc1ccc(S(=O)(=O)N2CCOCC2)cc1` the outcome was “inactive”.
In the case of `O=C(CCl)N(c1ccc(Cl)cc1)c1c[nH]c2ccccc12`, the outcome is reported as “active”.
In the case of `CN(C(=O)c1ccco1)c1nc(CC(=O)Nc2ccccc2)cs1`, the outcome is reported as “inactive”.
In the case of `CCN1C(=O)C2C(c3ccccc3F)NC(Cc3ccc(O)cc3)(C(=O)OC)C2C1=O` (configuration not stated), the outcome is reported as “inactive”.
For `Cn1c(=O)c2c(nc(SCC(=O)NCc3ccc4c(c3)OCO4)n2Cc2ccc(F)cc2)n(C)c1=O`, the outcome was “inactive”.
In the case of `CCc1nnc(NC(=O)c2cc3c(s2)CCCCC3)s1`, the outcome is reported as “inactive”.
For `Cc1ccc(Cc2nc(-c3ccccn3)no2)cc1`, the outcome was “inactive”.
With `COC(=O)[C@@H]1C[C@@H]2CC[C@@H](O)C[C@@H]2N1Cc1ccc(Cl)cc1` the outcome was “inactive”.
For `Cc1cc(C(=O)Nc2nc3c(s2)CCCC3)no1`, the outcome was “inactive”.
In the case of `Cc1csc(-c2coc3cc(O)cc(C)c3c2=O)n1`, the outcome is reported as “inactive”.
With `COc1cccc(NC(=O)CSc2nnc(-c3ccoc3C)n2CC2CCCO2)c1` (configuration not stated) the outcome was “inactive”.
In the case of `Cc1ccc(-c2cc(=O)[nH][nH]2)c(C)c1`, the outcome is reported as “inactive”.
In the case of `CCc1ccc(OCc2nc(-c3ccccn3)no2)c(Br)c1`, the outcome is reported as “active”.
With `CCN(CC)c1ccc(NC(=O)c2cnc3ccccn3c2=O)c(C)c1` the outcome was “inactive”.
In the case of `O=C1CC(c2ccccc2)n2nc(NC(=O)c3cccs3)nc2N1` (configuration not stated), the outcome is reported as “inactive”.
With `Cc1ccc(S(=O)(=O)NC2=NCN(C3CCCCC3)CN2)cc1` the outcome was “inactive”.
In the case of `Cc1ccc(C2/C(=C(\O)c3ccc4c(c3)OCCO4)C(=O)C(=O)N2CCCN(C)C)o1` (configuration not stated), the outcome is reported as “inactive”.
In the case of `CC(C)C(=O)N1CCc2cc(-c3csc(N)n3)ccc21`, the outcome is reported as “inactive”.
In the case of `Cc1ccc(C)c2[nH]c(=O)c(CCNC(=O)C(C)(C)C)cc12`, the outcome is reported as “inactive”.
In the case of `CCc1ccc2oc(-c3cccc(NC(=O)c4cccnc4)c3)nc2c1`, the outcome is reported as “inactive”.
In the case of `NC(=O)c1cc(Cl)cn(-c2ccccc2)c1=O`, the outcome is reported as “inactive”.
With `Cn1c(SCC(=O)N2CCOCC2)nc(O)cc1=O` the outcome was “inactive”.
With `CC1CN/C(=C\C(=O)c2ccccc2)C(=O)N1` (configuration not stated) the outcome was “inactive”.
For `CCOC(=O)CNC(=O)CSc1ncnc2c1cnn2-c1ccccc1`, the outcome was “inactive”.
In the case of `Cc1cc(S(=O)(=O)N(Cc2ccc(F)cc2)CC2CCCO2)ccc1-n1cnnn1` (configuration not stated), the outcome is reported as “inactive”.
For `c1ccc(COc2ccc(OCCn3cncn3)cc2)cc1`, the outcome was “inactive”.
With `CCOC(=O)N1CCN(c2nc(-c3ccc(OC)cc3)no2)CC1` the outcome was “inactive”.
In the case of `CCn1c(C)nc2cc(-c3nc4n(n3)Cc3ccccc3-4)ccc21`, the outcome is reported as “active”.
For `CCOC(=O)c1[nH]c(C)c(C(=O)NCCCOC(C)C)c1C`, the outcome was “inactive”.
For `COC(=O)c1ccc(Oc2cc(C)nc(-n3nc(C)cc3C)n2)cc1`, the outcome was “active”.
In the case of `CS(=O)(=O)c1nc(-c2ccccc2)cc(C(F)(F)F)n1`, the outcome is reported as “active”.
In the case of `O=C(OCc1csc(-c2ccccc2)n1)c1cccs1`, the outcome is reported as “inactive”.
With `Brc1ccc(OCc2nc(-c3ccccn3)n[nH]2)cc1` the outcome was “inactive”.
In the case of `O=C(O)c1c2c(nc3ccc(F)cc13)CCC2`, the outcome is reported as “inactive”.
In the case of `Cc1cnc(NC(=O)COc2ccccc2)s1`, the outcome is reported as “inactive”.
In the case of `Cc1ccc2nc(-c3cccc(S(=O)(=O)N(C)C)c3)cn2c1`, the outcome is reported as “inactive”.
For `COc1cccc(C(=O)/C=C/Nc2cc(C)ccc2O)c1`, the outcome was “inactive”.
With `c1c2c(cc3sc(N4CCOCC4)nc13)OCO2` the outcome was “inactive”.
With `COc1cccc(-c2cc(C(=O)Nn3cnnc3)c3ccccc3n2)c1` the outcome was “inactive”.
In the case of `Cn1c(-c2ccc(F)cc2)cnc1SCC(=O)N1CCCCC1`, the outcome is reported as “inactive”.
For `O=C(Nc1ccccc1C(=O)OCn1nnc2ccccc2c1=O)c1ccco1`, the outcome was “inactive”.
With `Cc1c(NC(=O)c2ccccc2)c(=O)n(-c2ccccc2)n1C` the outcome was “inactive”.
In the case of `CN1C=CC(=C2C(=O)c3ccccc3C2=O)C=C1`, the outcome is reported as “inactive”.
For `Cc1cccc2cc3c(N)c(C(=O)N4CCOCC4)sc3nc12`, the outcome was “inactive”.
For `COc1ccccc1C(=O)Nc1ccc2c(c1)nc(CN1CCN(C(C)=O)CC1)n2C`, the outcome was “inactive”.
With `CCCCc1ccc(Nc2nc(CCC)cc(=O)[nH]2)cc1` the outcome was “inactive”.
For `CCOc1ccc(-c2cc(CCCC(=O)NCCc3ccccc3)no2)cc1`, the outcome was “inactive”.
For `CC(C)Oc1ccc(C2c3c(oc4ccccc4c3=O)C(=O)N2CCCN2CCOCC2)cc1` (configuration not stated), the outcome was “inactive”.
For `Cc1ccc(C(=O)/C=C/Nc2ccccn2)cc1`, the outcome was “active”.
In the case of `C=C(C)c1cccc(C(C)(C)NC(=O)N2CCN(CC(N)=O)CC2)c1`, the outcome is reported as “inactive”.
For `COCCn1nnnc1CN1CCC(C)CC1`, the outcome was “inactive”.
In the case of `c1ccc2nc(-c3nc4ccccc4o3)ccc2c1`, the outcome is reported as “active”.
With `Cc1cc(C(C)(C)C)oc1C(=O)Nc1ccc(CC(=O)O)cc1` the outcome was “inactive”.
In the case of `COc1ccc(OC)c(C2c3c(oc4ccccc4c3=O)C(=O)N2CCCN(C)C)c1` (configuration not stated), the outcome is reported as “inactive”.
For `CCC(C)C(=O)N1CCc2cc(-c3csc(N)n3)ccc21` (configuration not stated), the outcome was “inactive”.
For `Cc1c(NC(=O)c2ccc(=O)oc2)c(=O)n(-c2ccccc2)n1C`, the outcome was “inactive”.
In the case of `CCCn1c(=O)c2c(c3ccccc31)OCC(=O)N2`, the outcome is reported as “inactive”.
